This is a sample that favours compounds with a hit; in the whole collection about 10% have one here.
Luciferase inh: Photinus pyralis luciferase inhibition; AID 1347043; 76,000 tested, 2.5% active; P08659; purified P. pyralis luciferase, luminescence, biochemical; Potency, µM (titrated, usually from 115 µM), most hits filed as inhibitors; note: nearly all actives have a fitted effect of over 65% in size
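Cell-free enzyme assay, 10nM P. pyralis luciferase, luciferin and ATP each at 10uM. Inhibition profiled over a 6-point titration, read as luminescence.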
HEK293 tox: cytotoxic compounds in HEK 293 cells; HEK 293 viability, ATP luminescence (CellTiter-Glo), 48-72 h; Potency, µM (series often up to 115 µM), without a hit: top-dose activity change, negative = cytotoxicity, most hits filed as inhibitors; 94,000 tested, 6.6% active; AID 1345083; note: nearly all actives have a fitted effect of over 60% in size
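Luminescence from cellular ATP, measured with CellTiter-Glo, indicates HEK 293 viability. Cells plated at 250 cells/well are treated with compound for 48 or 72 hr at 37 degree Celsius before reagent addition.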
hNpr1 antagonist: blocks ANP-stimulated signaling of human Npr1 receptor; P16066; HEK293 hNpr1 GloSensor cGMP, ANP-stimulated luminescence; 76,000 tested, 1.6% active; Potency, µM (doses to about 46.3 µM), for inactives: at the top dose activity change, negative = inhibition, hits mostly inhibitors; calls by dose curve; note: nearly all actives have a fitted effect of over 60% in size
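Compound pre-incubated 30 min at room temperature on GloSensor-loaded HEK293 cells stably carrying hNpr1 and the pGS-40F cGMP biosensor. Stimulation uses hNppA at 0.1 nM final; luminescence is taken at baseline and 20 min post-agonist.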
GPT2 inh: GPT2 alanine aminotransferase inhibition; 100,000 tested, 0.25% active; Potency, µM (series often up to 57.7 µM), for inactives: at the highest dose activity change, negative = inhibition, usual class: inhibitors; AID 1671188; Recombinant GPT2, coupled pyruvate oxidase/HRP Amplex Red fluorescence; note: nearly all actives have a fitted effect of over 60% in size
Target sequence (Q8TD30 whole entry, looked up): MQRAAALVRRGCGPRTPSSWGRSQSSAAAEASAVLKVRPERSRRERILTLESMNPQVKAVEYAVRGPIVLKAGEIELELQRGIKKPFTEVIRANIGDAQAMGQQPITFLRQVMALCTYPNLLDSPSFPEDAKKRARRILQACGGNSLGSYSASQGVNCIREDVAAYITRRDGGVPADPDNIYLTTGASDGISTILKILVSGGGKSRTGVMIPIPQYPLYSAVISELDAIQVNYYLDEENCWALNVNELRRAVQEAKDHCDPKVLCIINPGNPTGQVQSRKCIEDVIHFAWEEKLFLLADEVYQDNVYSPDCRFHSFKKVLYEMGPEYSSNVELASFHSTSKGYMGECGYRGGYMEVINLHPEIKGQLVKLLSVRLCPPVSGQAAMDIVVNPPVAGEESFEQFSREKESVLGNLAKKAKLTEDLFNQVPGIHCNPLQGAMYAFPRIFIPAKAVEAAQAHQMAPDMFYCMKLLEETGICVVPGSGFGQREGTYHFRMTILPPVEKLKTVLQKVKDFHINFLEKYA
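Fluorescence read-out: pyruvate from GPT2 turnover coupled to pyruvate oxidase, HRP and Amplex Red (0.2mM ThPP, 0.2U/mL PO and HRP, 50uM Amplex final). Substrates 250uM a-KG, 2mM L-alanine; enzyme 10ng/uL; 30 min RT.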
NIH3T3 tox: NIH 3T3 cell cytotoxicity; Potency, µM (titrated, usually from 96.7 µM), for the others: at the highest dose activity change, negative = cytotoxicity, hits mostly inhibitors; AID 1345082; 94,000 tested, 4.3% active; NIH 3T3 viability, CellTiter-Glo ATP luminescence, 48-72 h; note: nearly all actives have a fitted effect of over 55% in size
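NIH 3T3 cells at 400 cells/well received 23 nL of compound by pintool and were incubated 48 or 72 h at 37 °C. Viability was read as ATP-coupled CellTiter-Glo luminescence.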
Numbers without * were called inactive; ! = not confirmed by another sample; [ ] = remark or other dose. Unless noted, calls come from the whole dose curve; as a rule, active = well fitted curve in the direction sought with a large enough effect; inconclusive = small, poorly fitted or top-dose-only effect, or another doubt; inactive = no such curve, though single readings can be large; an effect the other way counts as inactive or inconclusive. % is set by controls: 0 for no effect and ±100 for the full control effect; potency is the fitted concentration of half-maximal effect.

For CCCNC(=O)C1c2ccccc2C(=O)N(C2CCCCC2)C12CCCCC2 (stereo unspecified) the results were Luciferase inh inactive, HEK293 tox 40µM*, hNpr1 antagonist 2%, GPT2 inh 0% and NIH3T3 tox inconclusive.
O=C1CC2(CCN(c3nc(-c4ccccc4)nc4c3CCC4)CC2)CN1 was read as Luciferase inh inactive, HEK293 tox inconclusive, hNpr1 antagonist -3%, GPT2 inh -5% and NIH3T3 tox inconclusive.
For CCc1cc(=O)n(CC(=O)N2CCN(c3ccc(OC)cc3)CC2)c(-c2ccccc2)n1 the results were Luciferase inh inactive, HEK293 tox -5%, hNpr1 antagonist 5%, GPT2 inh -28% and NIH3T3 tox inactive.
`O=C(Nc1ccc(Cl)cc1)NC1CCN(Cc2ccc(-c3ccsc3)cc2)C1` (stereo unspecified) gave HEK293 tox inconclusive, GPT2 inh inactive and NIH3T3 tox inconclusive.
For CNC(=O)CCn1ncc2cc(OCc3ccccc3-c3cccc(OC)c3F)ccc21 the results were Luciferase inh inactive, HEK293 tox inconclusive, hNpr1 antagonist -16%[70.6 µM], GPT2 inh -11%[88.5 µM] and NIH3T3 tox 45µM*.
O=C(NC[C@H]1Cn2c(-c3cccc(Cl)c3)cnc2CO1)Nc1ccccc1 was read as Luciferase inh inactive, HEK293 tox 100µM*, hNpr1 antagonist inconclusive, GPT2 inh -9%[88.5 µM] and NIH3T3 tox inconclusive.
For COc1ccc(C(=O)N2C[C@@H]3C[C@H](C2)c2c(NC(=O)Nc4ccccc4)ccc(=O)n2C3)cc1 the results were Luciferase inh inactive, HEK293 tox 10µM*, hNpr1 antagonist -2%, GPT2 inh 5% and NIH3T3 tox inactive.
`CC1(CNc2ccccc2)COc2ccc(C(=O)NCc3cccs3)cc2N1` (stereo unspecified) gave Luciferase inh inactive, HEK293 tox 100µM*, hNpr1 antagonist -2%[70.6 µM], GPT2 inh -10%[88.5 µM] and NIH3T3 tox inconclusive.
`O=C1NC2(CCCN(Cc3ccc(OC(F)(F)F)cc3)C2)COc2ccccc21` (stereo unspecified) gave Luciferase inh inactive, HEK293 tox inconclusive, hNpr1 antagonist -7%, GPT2 inh inactive and NIH3T3 tox inconclusive.
For O=C(NCC1CC1)c1ccnc(-c2nnc3ccc(Nc4ccccc4)nn23)c1 the results were Luciferase inh inactive, HEK293 tox inconclusive, hNpr1 antagonist -2%[70.6 µM], GPT2 inh 2%[88.5 µM] and NIH3T3 tox inconclusive.
`CC1(CNc2ccccc2)COc2ccc(C(=O)NCCOc3ccccc3)cc2N1` (stereo unspecified) gave Luciferase inh inconclusive, HEK293 tox 40µM*, hNpr1 antagonist inconclusive, GPT2 inh 0%[88.5 µM] and NIH3T3 tox 32µM*.
For CNC(=O)N1CCCN(C)c2ccccc21 the results were Luciferase inh inactive, HEK293 tox inactive, hNpr1 antagonist -1%, GPT2 inh inactive and NIH3T3 tox inactive.
`O=C(Cc1cccc(Cl)c1)N1CCN(C(=O)c2cccc(-c3ccccn3)c2)CC1` gave HEK293 tox inconclusive, GPT2 inh 2% and NIH3T3 tox -27%.
For CCCc1cnc(C)nc1N1CC[C@@H](NC(=O)c2cnccn2)[C@H](O)C1 the results were Luciferase inh inactive, HEK293 tox -20%, hNpr1 antagonist -1%, GPT2 inh inactive and NIH3T3 tox -19%.
COC(=O)[C@@H]1Cc2ncn(Cc3ccccc3)c2CN1S(=O)(=O)c1cccc2c(N(C)C)cccc12 was read as Luciferase inh inactive, HEK293 tox inconclusive, hNpr1 antagonist -6%, GPT2 inh -3% and NIH3T3 tox inconclusive.
Screening COc1cccc(-c2ccc(C(=O)N3CCC(NC(=O)c4ccccc4Cl)CC3)cc2)c1 returned HEK293 tox 40µM*, GPT2 inh -5% and NIH3T3 tox inconclusive.
Screening COc1c2c(c(C)c3c1C(=O)OC3)OC1(C)CC(O)C34OC(OC)(CCC3(C)C1C2)OC4(C)CO (stereo unspecified) returned GPT2 inh -26%[27.3 µM].
For O=C(C1CC1)N1CCC(N2C(=O)C(O)C23CCCCC3)CC1 (stereo unspecified) the results were Luciferase inh inactive, HEK293 tox inconclusive, hNpr1 antagonist 11%, GPT2 inh inactive and NIH3T3 tox -3%.
CC1CCCN1c1ncnc2c1CN(c1ccc(Cl)cc1)C(=O)CN2C (stereo unspecified) was read as Luciferase inh inactive, HEK293 tox -12%, hNpr1 antagonist -17%, GPT2 inh inactive and NIH3T3 tox -17%.
`COc1ccc([C@H]2C[C@@H](O)[C@@H](O)[C@@H]2NCc2cccc(C#N)c2)cc1` gave Luciferase inh inactive, HEK293 tox -24%[172 µM], hNpr1 antagonist -3%[70.6 µM], GPT2 inh -21%[88.5 µM] and NIH3T3 tox 89µM*.
`Cc1nc2cccnc2n1CC1CCCN(S(=O)(=O)c2cc(F)ccc2F)C1` (stereo unspecified) gave Luciferase inh inactive, HEK293 tox inconclusive, hNpr1 antagonist -29%, GPT2 inh inactive and NIH3T3 tox inconclusive.
Screening O=C(NCc1ccccn1)c1ccc(-c2ccc(N3CCCCC3)nc2)cc1 returned Luciferase inh inconclusive, HEK293 tox 22µM*, hNpr1 antagonist -26%, GPT2 inh 0% and NIH3T3 tox inconclusive.
COCCn1c(=O)c(C(=O)N2CCN(C(=O)c3ccc(OC)cc3)CC2)nc2cccnc21 was read as HEK293 tox -5%, GPT2 inh inactive and NIH3T3 tox -2%.
CCCCc1ccc(-n2cc(CN3CCN(C(C)=O)CC(O)C3)cn2)cc1 (stereo unspecified) was read as Luciferase inh 40µM*, HEK293 tox inconclusive, hNpr1 antagonist -3%, GPT2 inh -6% and NIH3T3 tox inconclusive.
CN1CCCN(S(=O)(=O)c2cccc(Cl)c2)c2ccccc21 was read as Luciferase inh inactive, HEK293 tox 40µM*, hNpr1 antagonist -20%, GPT2 inh -28% and NIH3T3 tox inconclusive.
For CCc1nc(-c2ccc(OC3CCN(C(=O)Cc4ccccc4F)C3)cc2)no1 (stereo unspecified) the results were HEK293 tox inconclusive, GPT2 inh -5% and NIH3T3 tox inconclusive.
For CO[C@H]1C=CC=C(C)C(=O)NC2=CC(=O)C(NCCN(C)C)=C(C[C@@H](C)C[C@H](OC)[C@@H](O)[C@@H](C)C=C(C)[C@@H]1OC(N)=O)C2=O the results were GPT2 inh 31µM*.
COc1ccc(-c2nc(C)nc3c2CN([S+](=O)([O-])c2ccccc2)CC3)cc1 was read as HEK293 tox inactive, GPT2 inh inactive and NIH3T3 tox 35µM*.
`CCCCCNC(=O)C1CCN(c2nccc(Nc3ccccc3F)n2)CC1` gave HEK293 tox inconclusive, GPT2 inh -21% and NIH3T3 tox inconclusive.
`COCCOC(=O)N1CCC(COc2ccc3c(cnn3CCC(=O)O)c2)CC1` gave Luciferase inh inactive, HEK293 tox -14%[172 µM], hNpr1 antagonist 0%[70.6 µM], GPT2 inh inconclusive and NIH3T3 tox inconclusive.

Bioassay records from PubChem.
